# Data as given in PubChem BioAssay AID1704 (The Scripps Research Institute Molecular Screening Center, 2009).
# The other results are listed elsewhere or left out. Values without a mark were called inactive. Calls of active or inactive are those of the source.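 How the source made its calls: active means inhibition above the mean of stimulated solvent-only control wells plus 3 SD (cut at about 22% in these data); inactive means the rest.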
# Assay: CNGC cAMP sensor activity inhibitors, counter-screen for NPY-Y1 potentiator/agonist project, cell-based, HEK293-CNG parental, membrane potential fluorescence, Y1 set (AID 1704);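 further: 0% = isoproterenol-stimulated DMSO wells and 100% = unstimulated DMSO wells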
# Conditions: isoproterenol cAMP, at 3.6 µM, hits give high values
row,SMILES,inhibition
1,Cc1nn(Cc2ccccc2Cl)c(Cl)c1C(=O)OC(C(=O)NC(N)=O)C(C)C (configuration not stated),43.1% (active)
2,CSC1=NP(=S)(SC)N(C)c2nc3n(c21)CCC3 (configuration not stated),3.97%
